High-throughput results deposited in PubChem by National Center for Advancing Translational Sciences (NCATS).
Shown are actives, neighbours in structure and some others; about 21% of the full set was active somewhere.
SARS PLP yeast: blocks SARS-CoV papain-like protease in a yeast assay; Potency, µM (doses to about 32.9 µM), inactives show at the highest dose activity, positive = growth rescue, usual class: activators; hit rate 0.19% among 330,000; AID 485353; S. cerevisiae expressing SARS-CoV PLpro, growth rescue; note: potency is the fitted concentration of half-maximal effect; 0% is about no effect; nearly all actives have a fitted effect of over 55% in size
Pf growth 96h: inhibits malaria parasite growth, 96 h | P. falciparum luciferase reporter growth, 96 h | Potency, µM (doses to about 28.7 µM), inactives show at the top dose activity change, negative = inhibition, usual class: inhibitors | hit rate 6.9% among 320,000 | AID 504834; active = well fitted inhibition curve with a large enough effect; inconclusive = small, poorly fitted or top-dose-only effect, or another doubt; inactive = no such curve, though single readings can be large or run the other way; note: potency is the fitted concentration of half-maximal effect; % is set by controls: 0 for no effect and ±100 for the full control effect
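P. falciparum expressing integrated firefly luciferase, in erythrocytes at 2% hematocrit, 0.05% parasitemia, incubated with compounds 96 h at 37 C, 5% CO2. Growth inhibition read as loss of luminescence; two-generation exposure targets delayed-death apicoplast inhibitors.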
Shiga toxin inh: inhibitors of Shiga toxin in Vero cells. Vero cells, Shiga toxin protein synthesis inhibition reporter. inhibition, % at 38.7 µM. hit rate 9.2% among 290,000; in the data active = inhibition mostly above about 28%, no sharp cut-off; inactive = mostly below about 43%; note: 0% is about no effect
CHX counter: counter-screen for Shiga toxin inhibitors: cycloheximide protein synthesis inhibition | cell reporter, cycloheximide protein synthesis inhibition counterscreen | max response, % | hit rate 12% among 300,000; in the data active = max response mostly above about 13%, no sharp cut-off; inactive = mostly below about 14%; note: read at 38.3 µM for the half of the compounds with a filed dose; 0% is about no effect
Pf growth 48h: inhibits P. falciparum growth in the first generation, 48 h; Potency, µM (titrated, usually from 28.7 µM), without a hit: at the highest dose activity change, negative = inhibition, hits mostly inhibitors; AID 504832; P. falciparum luciferase growth in erythrocytes, 48 h; hit rate 5.9% among 310,000; active = well fitted inhibition curve with a large enough effect; inconclusive = small, poorly fitted or top-dose-only effect, or another doubt; inactive = no such curve, though single readings can be large or run the other way; note: potency is the fitted concentration of half-maximal effect; % is set by controls: 0 for no effect and ±100 for the full control effect
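Growth was read as firefly luciferase luminescence after a 48 h, 37 C, 5% CO2 exposure of compounds to reporter-bearing P. falciparum cultures (0.1% parasitemia, 2% hematocrit final) in Albumax-supplemented RPMI 1640.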
NS1 inh: inhibitors of influenza NS1 protein function; Potency, µM (titrated, usually from 46.1 µM), for inactives: at the highest dose activity, positive = more growth; hit rate 0.4% among 270,000; note: potency is the fitted concentration of half-maximal effect; actives are rising curves; nearly all actives have a fitted effect of over 50% in size
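OD600 was taken as the measure of yeast growth restored by compound in an NS1-expressing S. cerevisiae strain. Cells had been washed out of glucose medium and diluted 1:100 into galactose -URA medium, pH 6.0.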
The depositor's hits bear a star; ? = inconclusive; / = not tested or not shown; ! = not active in a repeat. Unless noted, calls come from the whole dose curve.

SMILES	SARS PLP yeast	Pf growth 96h	Shiga toxin inh	CHX counter	Pf growth 48h	NS1 inh
Cn1c(=O)[nH]c(=O)c2c1nc(N1CCCCC1)n2CC(O)COc1ccccc1 (configuration not stated)	5.9%	?	-13.1	-1.9	-5.3%	0.7%
COc1ccc(/C=C/C(=O)c2ccc[nH]2)cc1OC	-1.4%	17.9%	50.9	29.8*	/	-16.8%
O=C(CN1C(=O)C2CCCCC2C1=O)Nc1cccc(C(F)(F)F)c1 (configuration not stated)	-2.1%	/	/	/	/	/
Cc1ccccc1/C=C1\OC(=O)c2ccccc21	4.4%	30.4%	40.3*	20.4*	14.5%	-49.7%
Cc1c(O)ccc(/C(Cc2ccc3ccccc3n2)=N\N)c1O	0.9%	?	67.8*	29.5*	?	1.1%
COc1cc(CNc2ccc3[nH]c(=O)[nH]c3c2)ccc1OCc1ccccc1Cl	-0.2%	50.2%	29.5	14.0	-21.0%	15.3%
O=C(CNC(=O)c1ccccc1F)Nc1ccccc1C(F)(F)F	-0.3%	33.3%	-16.3	-2.2	4.1%	-1.6%
Cc1cccc(NCc2ccccc2O)c1	-9.3%	8.0%	24.7	17.9*	-4.3%	-1.8%
NC(N)=Nc1nc(-c2ccccc2)c2cc(F)ccc2n1	0.6%	2.6%	42.9	5.0	?	/
Clc1ccc2c(NCCNC3CCCCC3)ccnc2c1	/	/	/	/	/	13.5%
Cc1nc2ccccc2c(=O)n1/N=C/c1ccccn1	-3.5%	111.3%	22.1	27.8*	166.5%	-58.1%
CC12CCC(c3nnc(SCC(=O)Nc4cccc5ccccc45)nc31)C2(C)C (configuration not stated)	2.1%	?	-2.0	-3.1	-7.4%	-21.4%
Cc1ccc(-c2cccc(C3CC=CC4C3C(=O)N(Cc3ccccc3)C4c3cc(C)ccc3F)c2)cc1 (configuration not stated)	1.0%	7.38µM*	24.4	22.5	4.65µM*	-0.6%
O=C(O)c1ccc(/C=C2\SC(=Nc3ccccc3)N(c3ccccc3)C2=O)cc1	-0.1%	0.294µM*	-16.6	2.5	-13.6%	/
Cn1ccnc1SCC(=O)Nc1cccc(O)c1	2.5%	/	58.1	20.8*	59.8%	10.9%
COc1ccc(/C(C)=N/NS(=O)(=O)c2ccccc2)c(OC)c1	-3.2%	0.8%	4.6	5.3	?	/
CCCC(=O)Nc1ccc2oc(-c3ccncc3)nc2c1	6.0%	?	68.0*	19.9*	18.3%	-32.3%
COc1ccc(CCNC(=O)COc2ccc(S(=O)(=O)NC3CCCCC3)cc2Cl)cc1OC	14.7%	10.4%	-9.9	-1.4	11.7µM*	-14.4%
COc1ccccc1C(=O)NCC(c1ccco1)N1CCc2ccccc21 (configuration not stated)	-0.3%	5.22µM*	/	/	10.4µM*	/
O=C(O)COc1ccccc1/C=C1\SC(=Nc2ccc(F)cc2)N(c2ccc(F)cc2)C1=O	-0.1%	?	5.0	2.4	10.4µM*	13.2%
CC1(C)Cc2c(c(N3CCOCC3)nc3snc(Br)c23)CO1	-0.4%	0.657µM*	-2.2	-4.5	0.522µM*	14.1%
CCN(CC(=O)Nc1ccc(NC(C)=O)cc1)C(=O)c1ccccc1CCc1ccccc1	0.3%	-5.0%	/	/	4.3%	/
O=C(O)CCC(=O)NNc1ncnc2ccccc12	-0.6%	16.5%	73.4*	46.0*	22.9%	0.9%
O=C1CN(C(=O)CNCc2ccccc2Cl)c2ccccc2N1	-0.7%	?	25.1	0.8	2.6%	1.5%
CN(C)c1ccc(-c2cccc(C3CC=CC4C3C(=O)N(Cc3ccccc3)C4c3ccc(C(F)(F)F)cc3)c2)cc1 (configuration not stated)	-0.7%	?	50.2	14.1*!	?	1.6%
SMILES	SARS PLP yeast	Pf growth 96h	Shiga toxin inh	CHX counter	Pf growth 48h	NS1 inh
NC(=O)CSc1nc2ccccc2c(=O)n1CCc1ccccc1	0.7%	5.86µM*	1.8	1.7	10.6%	-5.8%
O=C(Nc1cc([N+](=O)[O-])ccc1N1CCOCC1)c1cccs1	2.1%	38.0%	-6.0	19.6	9.2%	1.7%
Cc1ccccc1OCC(O)CN(Cc1ccccc1O)C1CCCCC1 (configuration not stated)	1.0%	0.185µM*	-2.9	-3.9	0.233µM*	/
Cc1ccc(NC(=S)Nc2ccc(C(C)C)cc2)cc1S(=O)(=O)N1CCCCCC1	?	?	81.7*	27.8*	?	?
O=C(c1ccccc1)c1coc2c1C(=O)c1ccccc1C2=O	-0.7%	-16.2%	94.3*	32.8*	?	/
CCCc1[nH]n(-c2nc3ccccc3s2)c(=O)c1C=NCC1CCCO1 (configuration not stated)	4.0%	/	6.6	24.4*	?	-32.8%
COc1ccc(Nc2nc(-c3ccc(OC)cc3)cs2)cc1	-0.8%	66.6%	70.1*	63.2*	368.0%	/
CC(Oc1ccc(Cl)cc1Cl)C(=O)Nc1ccc(N2CCN(C)CC2)cc1 (configuration not stated)	0.1%	69.2%	-12.0	-1.9	13.1µM*	-0.7%
C#CCn1cnc2c(cnn2-c2ccc(C)c(C)c2)c1=O	-3.1%	?	141.0*	34.8*	122.9%	0.1%
Cc1nc(NC(=O)c2ccco2)sc1C(=O)O	-10.2%	0.4%	13.2	-6.6	133.5%	-7.4%
CCn1c2ccccc2c2nc3ccccc3nc21	-14.7%	?	-0.4	8.7	/	-61.3%
CCn1cnc2cc([N+](=O)[O-])ccc21	-6.5%	82.5%	29.3	7.0	?	/
CCCCCc1nc2sc3c(c2c(=O)n1NC(=O)c1ccc([N+](=O)[O-])cc1)CC(C)(C)OC3	-44.0%	-39.6%	-0.4	-1.9	0.0%	-4.7%
COc1ccc(NC(=O)CSc2nc(=O)n(CCN(C)C)c3c2CCCC3)cc1OC	1.9%	?	/	/	?	/
CCOc1ccc(NC(=O)CSc2nc(=O)n(CCN3CCOCC3)c3c2CCCC3)cc1	4.4%	22.0%	/	/	?	/
CC(C)c1ccccc1NC(=O)C1CN(S(=O)(=O)c2ccccc2)CCN1S(=O)(=O)c1ccccc1 (configuration not stated)	6.8%	?	-13.4	-0.9	?	?
O=C(NCC(c1ccco1)N1CCc2ccccc21)c1ccccc1 (configuration not stated)	1.8%	?	/	/	?	/
CC1Cc2cc(S(=O)(=O)NCc3ccccc3)ccc2N1C(=O)C1CCC1 (configuration not stated)	1.1%	?	7.9	-2.2	-4.6%	6.2%
Nc1nonc1NC(=O)NN=C1CCCCC1	5.5%	-2.8%	44.1	1.0	4.2%	-4.2%
CCN(CC(=O)Nc1c(F)cccc1F)C(=O)CCCNC(=O)c1ccc(Cl)cc1	2.1%	?	/	/	9.2%	/
CSc1ccc(-c2nc(CSCC(=O)NCCCN3CCOCC3)c(C)o2)cc1	7.2%	9.28µM*	-2.9	-2.3	/	-6.0%
